In PubChem BioAssay (NCI):
This is part of a sample that, as a whole, favours compounds with a hit. Of some 79,000 tested, about 15% had one in any assay. Active and inactive are the calls of the source. Cut-off read from the data, not from the text of the source: active = growth inhibition above about 70%; inactive = the rest.

Experiments:
[1] = NCI Yeast Anticancer Drug Screen. Data for the rad50 strain (AID 155);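 note: 0% = growth of vehicle-only cultures of the same strain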; conditions: S. cerevisiae rad50 strain growth inhibition; at 50.0 µM; stronger effect = higher value
Outline: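 Readout: growth inhibition relative to vehicle-treated cultures. Compound exposure was carried out in a genetically defined yeast strain deficient in DNA damage repair.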

[2] = NCI Yeast Anticancer Drug Screen. Data for the mec2-1 strain (AID 157); conditions: S. cerevisiae mec2-1 strain, at 50.0 µM, stronger effect = higher value
Outline: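 Test agents were screened against the mec2-1 yeast strain, with defined DNA repair or cell cycle alteration. Growth was scored as inhibition against vehicle-only controls.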

[3] = NCI Yeast Anticancer Drug Screen. Data for the sgs1 mgt1 strain (AID 161);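 note: 0% = growth of cultures given vehicle only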; conditions: S. cerevisiae sgs1 mgt1 strain, at 50.0 µM, stronger effect = higher value
Outline: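 Read-out: growth inhibition vs vehicle controls. Cells: mutant yeast strain deficient in DNA damage repair.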

[4] = NCI Yeast Anticancer Drug Screen. Data for the cln2 rad14 strain (AID 165);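 note: 0% = growth equal to vehicle treated cultures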; conditions: S. cerevisiae cln2 rad14 strain, at 50.0 µM, stronger effect = higher value
Outline: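 Growth of compound-exposed yeast (cln2 rad14 genotype) measured and expressed as inhibition relative to vehicle.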

[5] = NCI Yeast Anticancer Drug Screen. Data for the bub3 strain (AID 167); conditions: S. cerevisiae bub3 mutant strain, at 50.0 µM, stronger effect = higher value
Outline: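 Readout: yeast growth inhibition, expressed relative to vehicle-only wells. The test organism is a mutant strain from a panel with lesions in DNA repair or checkpoint genes.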

[6] = NCI Yeast Anticancer Drug Screen. Data for the mlh1 rad18 strain (AID 175); conditions: S. cerevisiae mlh1 rad18 strain growth inhibition; at 50.0 µM; stronger effect = higher value
Outline: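 In this whole-cell yeast screen, a strain with altered DNA damage repair is challenged with compound, and its growth is measured against matched vehicle-treated controls.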

Measured: growth inhibition

C/C=C/C1OCC(C)([N+](=O)[O-])CO1 (centres undefined)
inactive: [1] 23.5% | [2] 10.1% | [3] 19.4% | [4] 12.5% | [5] -1.35% | [6] 31.1%

COn1nnc2c([N+](=O)[O-])cccc21
inactive: [1] 18.8% | [2] -6% | [3] -3.15% | [4] -22.9% | [5] -16.4% | [6] 5%

C1=COC(C2NCCCN2)CC1 (centres undefined)
inactive: [1] -5.9% | [2] 8.25% | [3] -2.6% | [4] -68.8% | [5] -26.5% | [6] -3.7%

CN1c2ccccc2N(C(=O)c2ccccc2)C(CC(=O)O)c2cccn21 (centres undefined)
inactive: [1] -22.4% | [2] -40.5% | [3] -33.1% | [4] 23.8% | [5] -45% | [6] -16.3%

O=S1Cc2nc3ccccc3n2C1c1c(F)cccc1F (centres undefined)
inactive: [1] 1.25% | [2] -6.1% | [3] -4% | [4] 21.6% | [5] 3.6% | [6] -18.8%

CCOC(=O)c1c(C)c(C)n2c1NC(=O)C2
inactive: [1] -4.5% | [2] -4.6% | [3] -37.5% | [4] -36.8% | [5] -30.6% | [6] -13.9%

O=C1c2ccccc2C(O)(c2ccccc2)c2ccccc21
inactive: [1] 13.4% | [2] 20.6% | [3] 13.8% | [4] -21.6% | [5] 13.4% | [6] 0.35%

O=C1c2ccccc2-c2cccc3ccc(-c4ccccc4)c1c23
inactive: [1] 4.85% | [2] 1.9% | [3] -10.2% | [4] -2.85% | [5] -7.25% | [6] 12.5%

OCC1CC2c3ccccc3C1c1ccccc12 (centres undefined)
inactive: [1] -12% | [2] -22.1% | [3] -12.1% | [4] -0.05% | [5] -28.4% | [6] -6.75%

O=C(Nc1ccc2ccccc2c1)C1CC1
inactive: [1] 0.2% | [2] -13.3% | [3] -9.15% | [4] -68.8% | [5] -33.1% | [6] -6.65%

N#Cc1c(N2CCCC2)ncn(Cc2ccccc2)c1=O
inactive: [1] 0.7% | [2] 12.8% | [3] 0.2% | [4] -30.8% | [5] 7.15% | [6] 4.7%

Cc1cccc(-c2nc(-c3cnccn3)n(Cc3ccccc3)n2)c1
inactive: [1] -67.5% | [2] -46.9% | [3] -62% | [4] -39.6% | [5] -51.1% | [6] -61.2%

N#CC1C(C#N)C2CCC1C1N=NN(c3ccccc3)C21 (centres undefined)
inactive: [1] -16.4% | [2] -12.1% | [3] -10.8% | [4] -19.1% | [5] 17.9% | [6] -28.6%

N#C/C(C(=N)c1ccccc1)=C1\SS/C(=C(\C#N)C(=N)c2ccccc2)S1
inactive: [1] 7.2% | [2] 2.35% | [3] 7.6% | [4] 23.7% | [5] 3.7% | [6] -4.45%

c1ccc(C23c4ccccc4C2c2ccccc23)cc1 (centres undefined)
inactive: [1] 14.3% | [2] 11.9% | [3] 22.2% | [4] 10.2% | [5] 18.3% | [6] 13.9%

CC1=NC2c3c(-c4ccc(Cl)cc4)cn(-c4ccc(C)cc4)c3N=CN2N1 (centres undefined)
inactive: [1] 7.75% | [2] -5.9% | [3] -16.6% | [4] 15.8% | [5] 0.5% | [6] -1.6%

COC(=O)C(=O)C(C(=O)C=C(C)C)C(=O)C(=O)Nc1cccc(C(C)=O)c1 (centres undefined)
inactive: [1] -18.4% | [2] -8.25% | [3] -14.7% | [4] 16.4% | [5] -13.2% | [6] -26.2%

O=[N+]([O-])c1cccc(-c2cc3ccccn3c2)c1
inactive: [1] 28.9% | [2] 7% | [3] 13.8% | [4] 5.6% | [5] -1.95% | [6] 6.85%

CN(c1ccccc1Cl)S(=O)(=O)c1ccccc1[N+](=O)[O-]
inactive: [1] 5.15% | [2] -30.1% | [3] 31.2% | [4] -18% | [5] 38% | [6] 2.95%

Cc1nc(-c2nc(C)c(C(=O)NN(C)C)s2)sc1C(=O)NN(C)C
inactive: [1] 28.4% | [2] -7.8% | [3] 23.2% | [4] 23.7% | [5] 3.1% | [6] 22%

O=C(N/C(=C\c1ccccc1Cl)c1nc2ccccc2[nH]1)c1ccccc1
inactive: [1] -20.5% | [2] -15.1% | [3] -23% | [4] 10.2% | [5] 38.9% | [6] 10%

CN(C)CCC(=O)Cc1ccccc1
inactive: [1] -8.8% | [2] -12.3% | [3] -4.55% | [4] -8.15% | [5] -26.1% | [6] 0.95%

CCOC(=O)c1cnc2ccccc2c1N=[N+]=[N-]
inactive: [1] -0.9% | [2] 27.8% | [3] 25.5% | [4] -34% | [5] 40.5% | [6] 29.9%

Clc1ccccc1C(Nc1ncccn1)Nc1ncccn1
inactive: [1] 11.1% | [2] 15% | [3] -8.05% | [4] -0.25% | [5] 41% | [6] 13.1%

CCOC(=O)Nc1nc2ccn(C)c2s1
inactive: [1] 6.3% | [2] -6.9% | [3] 2.15% | [4] -6.4% | [5] 4.6% | [6] -8%

CS(=O)(=O)OCCCCOS(=O)(=O)CF
inactive: [1] -36.9% | [2] -35% | [3] -31.4% | [4] -14.2% | [5] -8.7% | [6] -20%

NC(C(F)(F)F)(C(F)(F)F)P(=O)(Cc1ccccc1)Cc1ccccc1
inactive: [1] -8.35% | [2] -47.4% | [3] -18.7% | [4] -13.8% | [5] -23.1% | [6] 7.85%

CCCCCOc1ccc(/C=C\C(=O)O)cc1
inactive: [1] 11.3% | [2] 2.55% | [3] -11.2% | [4] -6.75% | [5] -18.4% | [6] -6.35%

O=C(Nc1nncs1)c1ccncc1
inactive: [1] -14.8% | [2] -5.75% | [3] -13.2% | [4] 7.1% | [5] -28.8% | [6] -46.1%

c1ccc(-c2csc(-c3nc(-c4ccccc4)cs3)n2)cc1
inactive: [1] -0.55% | [2] 50% | [3] 30.6% | [4] -6.85% | [5] 33% | [6] 60.6%

CN(C)Cc1cccc(-c2ccccc2)c1O
inactive: [1] 21.8% | [2] -4.9% | [3] 12% | [4] -15.8% | [5] 5.3% | [6] 17.2%

O=P(O)(O)OC1C(OP(=O)(O)O)C(OP(=O)(O)O)C(OP(=O)(O)O)C(OP(=O)(O)O)C1OP(=O)(O)O.[Zn+2] (centres undefined)
inactive: [1] -24.7% | [2] -4.8% | [3] -16.6% | [4] 9.6% | [5] -23% | [6] -6.2%

O=C1COC(=O)N1
inactive: [1] -6.85% | [2] -22.4% | [3] -3.45% | [4] -3.35% | [5] 0.2% | [6] 8.25%

CS(=O)(=O)Nc1cccc(C(=O)NN)c1
inactive: [1] -8.1% | [2] -16.2% | [3] -3.4% | [4] -11.3% | [5] -11.7% | [6] 14.4%

COc1ccc2c(N=[N+]=[N-])cc(C)nc2c1
inactive: [1] -42.2% | [2] -1.45% | [3] -16.9% | [4] -57.5% | [5] 1.55% | [6] 20.4%

Cc1nc2cccc([N+](=O)[O-])c2c(O)[n+]1C
inactive: [1] -13.9% | [2] -10.8% | [3] -12.4% | [4] -17.6% | [5] -9.05% | [6] -17.9%

O=C(C#CP(=O)(O)c1ccccc1)c1ccccc1
inactive: [1] 22.5% | [2] 16.4% | [3] -6.2% | [4] 17.5% | [5] -17.6% | [6] 3.05%

COc1ccc(C2C(=O)C(Cl)N2Nc2nc(C)cc(=O)[nH]2)cc1OC (centres undefined)
inactive: [1] 1.45% | [2] -18.9% | [3] 4.2% | [4] -2.3% | [5] -27.9% | [6] -15.8%

OC(c1ccccc1)C(CN1CCCCC1)c1ccccc1 (centres undefined)
inactive: [1] 3.9% | [2] 2.55% | [3] 24.9% | [4] -11.8% | [5] 4.95% | [6] 15.4%
